PubChem BioAssay AID431 (Sanford-Burnham Center for Chemical Genomics, 2006)
Screen size: about 63,000 compounds; about 1,100 (1.7%) were called active. What follows is part of a selection rich in actives, with near analogues and random picks from the rest. Potency and affinity values are given separately. Unmarked numbers belong to inactive results.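 Rule for the calls: active = compounds whose percent cytotoxicity in the single-dose primary screen, scaled between solvent and toxic-drug controls, exceeds 50; inactive = the rest.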

Test: cytotoxicity in KRAS-transformed pancreatic duct cells, primary screen, cell-based, fluorescence, HTS (AID 431);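 note: 0% = DMSO solvent wells and 100% = doxorubicin-treated wells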
Conditions: HPDE-C7K KRASV12 cells, Alamar Blue viability, 48 h; at 10 µM; hits give high values

Row | SMILES | cytotoxicity
1 | O=C(CC1CCCCC1)c1c(O)c2ccccc2oc1=O | 59.2% (active)
2 | CC(C)(C)OC(=O)N1CCC[C@@H]1C(=O)N1CCC(C(=O)O)CC1 | 8.3%
3 | c1ccc(C(CN2CCOCC2)c2ccccc2)cc1 | -15.2%
4 | CCOC(=O)N1CCN(c2cc(NCCC(=O)O)c3c4c(onc24)-c2ccccc2C3=O)CC1 | 61.7% (active)
5 | COc1ccc(NC(=O)CSC2=C(C#N)C(c3ccco3)C3=C(CCCC3=O)N2)c(OC)c1 (stereo not drawn) | -2.7%
6 | CC(=O)c1cc(F)c(N2CCCC2)cc1C | -6.1%
7 | O=C(O)COc1ccc(Oc2ccccc2)cc1 | 10.4%
8 | O=C(Cc1cccs1)Nc1nc2ccccc2s1 | 2.2%
9 | CCc1ccc2[nH]c(=O)c(CN(Cc3ccc4c(c3)OCO4)Cc3nnnn3C3CCCC3)cc2c1 | 54.8% (active)
10 | Cc1cc(C)c2[nH]c(=O)c(CN(Cc3ccco3)C(=O)C3CCCO3)cc2c1 (stereo not drawn) | -35.5%
11 | COc1cc(Cl)c(S(=O)(=O)n2cnc(C)c2)cc1Cl | 4.1%
12 | CC(C)(C)OC(=O)N1CCC(c2c(C(=O)O)cnn2-c2ccccc2Cl)CC1 | 1%
13 | CCCn1c(SCC(=O)Nc2sc(C)c(C)c2C(=O)OCC)nc2c1c(=O)n(C)c(=O)n2C | 0.3%
14 | CC1Cc2cc(-c3csc(NC(=O)Cc4cccs4)n3)ccc2N1S(C)(=O)=O (stereo not drawn) | 61.4% (active)
15 | O=C(O)CSc1nnc(-c2ccccc2)o1 | 19.6%
16 | Cc1ccc(-c2csc3nc(C)n(-n4cccc4)c(=O)c23)o1 | 0.5%
17 | CCN1C(=O)c2cccc3c(NC(=O)c4ccc5c(c4)OCCO5)ccc1c23 | 95.1% (active)
18 | O=C(NCCc1ccccc1)C1CCCN(S(=O)(=O)c2cccnc2)C1 (stereo not drawn) | -7.8%
19 | CCCCNC(=O)c1ccccc1C(=O)NCCCC | -2.3%
20 | CCOC(=O)c1sc(Nc2nc3c(OC)cccc3s2)nc1C | 79.9% (active)
21 | COC(=O)COc1ccc(NC(=O)C2CCCO2)cc1 (stereo not drawn) | -3%
22 | O=C(c1ccc(COc2ccccc2Cl)o1)N1CCN(c2ccccc2)CC1 | 24%
23 | COc1ccc(C(N)=O)cc1NC(=O)CC(O)(C(F)(F)F)C(F)(F)F | -2%
24 | CCOc1cccc2cc(-c3nnc(-c4ccccc4)o3)c(=O)oc12 | -3.1%
25 | COc1cccc2c1C(=O)c1c(O)c3c(c(O)c1C2=O)C[C@@](O)(C(C)=O)C[C@@H]3O[C@H]1C[C@H](N)[C@H](O)[C@H](C)O1 | 106% (active)

Row | SMILES | cytotoxicity
26 | CC(C)OCCCN1C(=O)c2[nH]nc(-c3ccccc3O)c2C1c1cccc(Cl)c1 (stereo not drawn) | -4.9%
27 | Cc1cc(NS(=O)(=O)c2ccc(C3CCCCC3)cc2)no1 | -3%
28 | CCOC(=O)C1CCN(C(=O)c2oc3ccc(S(=O)(=O)N4CC(C)CC(C)C4)cc3c2C)CC1 (stereo not drawn) | 5.5%
29 | CCc1[nH]nc2c1C(c1cccnc1)C(C#N)=C(N)O2 (stereo not drawn) | 5.8%
30 | Cc1nnn(C23CC4CC(CC(C4)C2)C3)n1 | 4.5%
31 | COc1ccc(-c2nnc(NC(=O)c3ccc(S(=O)(=O)N4CCCc5ccccc54)cc3)o2)cc1 | 49.3%
32 | CNCCCC12CCC(c3ccccc31)c1ccccc12 | 73.1% (active)
33 | COCCn1c(N)c(S(=O)(=O)c2cccs2)c2nc3ccccc3nc21 | -1.6%
34 | CCOc1ccccc1N(CC(=O)NC1CCCC1)C(=O)CCCC(=O)Nc1ccccn1 | -29.3%
35 | CCN(CC)CCOc1nc(C)nc2c1oc1ccccc12 | -1.3%
36 | Cc1c(C(=O)N2CCCCC2)sc(NC(=O)C2CC2)c1C#N | 2.5%
37 | Fc1cccc(Cl)c1Cn1nnc(-c2ccc3c(c2)OCO3)n1 | -3.6%
38 | Cc1ccc(CNC(=O)CCS(=O)(=O)c2cccc3nonc23)cc1 | -9.3%
39 | CN(C)CCNc1nc(-c2ccco2)c2c(c1C#N)CC(C)(C)OC2 | -0.3%
40 | CC(=O)c1sc(NC(=O)c2ccc(Cn3cc(Br)cn3)o2)nc1C | 1.1%
41 | CCOC(=O)C1CCN(c2c(N(C)Cc3ccco3)c(=O)c2=O)CC1 | 11%
42 | O=C(CN1CCN(C(=O)c2cccs2)CC1)NC1CCCCC1 | -4.4%
43 | O=C(CSc1nc2cc(Cl)ccc2s1)N1CCN(C(=O)c2ccco2)CC1 | 5.8%
44 | CCN(C(=O)c1ccc(C(C)(C)C)cc1)c1nnc(Cn2nnc3ccccc32)s1 | 88.4% (active)
45 | O=C(Nc1ccc(-n2cnnn2)cc1)C1CCC1 | -4.6%
46 | Cc1cc(C(=O)N2CCN(c3ncccn3)CC2)c(C)o1 | 6.7%
47 | CCOC(=O)c1c(-c2cccs2)csc1NC(=O)CCCC(=O)O | 25.9%
48 | COc1cccc(-c2nc(NC(C)C)c3ccccc3n2)c1O | 42.1%
49 | Cc1cc2nc(C(F)(F)F)[nH]c(=O)n2n1 | 2.8%
50 | Cc1csc(NC(=O)c2nc3nc(C)cc(C)n3n2)n1 | -16.1%

Row | SMILES | cytotoxicity
51 | C=CCOc1nc2c(c(=O)n(C)c(=O)n2C)n1Cc1ccc(Cl)cc1 | 64.6% (active)
52 | c1ccc2c(c1)C(=NCC1CCCO1)NC2=NCC1CCCO1 (stereo not drawn) | 8.3%
53 | CC(=O)C1=C(O)C(=O)N(CCN(C)C)C1c1ccc(Cl)cc1 (stereo not drawn) | 1%
54 | O=C(COc1ccc(Cl)cc1)Nc1ccc2oc(-c3ccncc3)nc2c1 | -3%
55 | O=C(O)c1ccc(NS(=O)(=O)c2ccc3c(c2)OCCO3)cc1 | 1.7%
56 | OCCN1CCN(c2ncnc3c2sc2nc(N4CCOCC4)c4c(c23)CCC4)CC1 | 39.9%
57 | CCCCCC(=O)N1CCN(c2ccc(C(C)=O)cc2F)CC1 | 0.9%
58 | COc1cccc(-c2nnc(NC(=O)c3cccc(F)c3)o2)c1 | 44.6%
59 | Nc1nnnn1/N=C/C=C/c1ccccc1 | -19.8%
60 | C=CCn1c2ccccc2c2nnc(SCN3C(=O)c4ccccc4C3=O)nc21 | 7.6%
61 | O=C(COc1ccccc1)N1CCN(c2ncnc3c2cnn3-c2ccccc2)CC1 | 5.3%
62 | COc1cc(NC(=O)c2ccco2)c(OC)cc1NC(=O)c1cc(OC)c(OC)c(OC)c1 | 50.8% (active)
63 | CCOC(=O)c1[nH]c(C)c(C(=O)Nc2cc(Cl)ccc2C)c1C | 55% (active)
64 | O=C(O)C1C2C=CC3(CN(Cc4ccccn4)C(=O)C13)O2 (stereo not drawn) | 76.1% (active)
65 | CCN(CC)c1ccc2cc(-c3nc4ccccc4[nH]3)c(=O)oc2c1 | 42.2%
66 | Cc1ccc(-n2c(SCC(=O)NCc3ccco3)nc3sc(C)c(C)c3c2=O)cc1 | -4%
67 | CCN(CC)c1ccc2c(C)c(-c3ccc(N)cc3)c(=O)oc2c1 | 82.1% (active)
68 | COc1ccc(N2CC(O)=C(c3nc4ccccc4s3)C2=N)c(OC)c1 | 11.5%
69 | C=CCSC1=N/C(=C\c2ccc3c(c2)OCO3)C(=O)S1 | 52.9% (active)
70 | O=C(Nc1nccs1)c1cc2sccc2n1Cc1ccc(F)cc1 | -3.4%
71 | O=C1OCC2=C1C(c1ccc3c(c1)OCO3)Sc1ccccc1N2 (stereo not drawn) | -14.4%
72 | COC(=O)Cc1ccc(NC(=O)c2ccc(Br)o2)cc1 | 8.9%
73 | COc1cc(NC(=O)Nc2ccccc2OC)c(OC)cc1NC(=O)CN1CCCCC1 | 48.5%
74 | COC(=O)c1ccc(C(=O)OC)c(NC(=O)Nc2ccc3c(c2)OCO3)c1 | -0.1%
75 | Cc1nc2c(-c3ccccc3)c(C)nn2c(C)c1CCC(=O)N1CCOCC1 | -17%

Row | SMILES | cytotoxicity
76 | CC(=O)Oc1cccc2c1C(=O)c1c(OC(C)=O)cc(C(=O)O)cc1C2=O | 8.1%
77 | Cn1c(=O)c2[nH]cnc2n(-c2ccccc2)c1=O | -4.3%
78 | Cc1ccc(CNC(=O)C2C3C=CC(C3)C2C(=O)O)cc1 (stereo not drawn) | 1.9%
79 | CC(=O)N1CC=C2C(C#N)=C(N)C(C#N)(C#N)[C@H](c3ccoc3)[C@H]2C1 | 13.2%
80 | COC(=O)c1ccc(CSc2nnc(Nc3ccccc3OC)s2)o1 | 44.9%
81 | CCOC(=O)CSc1nc2ccccc2c(=O)n1Cc1ccco1 | -3%
82 | CC(=O)O[C@]1(C(C)=O)CC[C@H]2[C@@H]3C[C@H](C)C4=CC(=O)CC[C@]4(C)[C@H]3CC[C@@]21C | 3.4%
83 | COc1ccccc1NC(=O)C1=C(C)NC(SCC(=O)c2ccccc2)=C(C#N)C1c1ccco1 (stereo not drawn) | 27.2%
84 | CC(=O)Nc1ccc(NC2=CC(=O)CC(C)(C)C2)cc1 | -3%
85 | O=C(O)c1ccc(Cl)c(S(=O)(=O)NCc2ccco2)c1 | -11.1%
86 | Cc1ccc(C)n1-c1ncn[nH]1 | 1.3%
87 | Cc1cc(C)nc(SCc2nnc(SCC(=O)N3CCOCC3)o2)n1 | 4.2%
88 | COc1ccc(C(C)=O)c2c(O)cccc12 | 12.2%
89 | Cn1c(N)c(C(=O)NCc2ccccc2)sc1=S | -2%
90 | COC(=O)COc1cccc(NC(=O)c2ccccc2)c1 | -1.5%
91 | O=C(CSc1nnc(-c2cc3ccccc3cc2O)n1Cc1ccco1)c1ccc(F)cc1 | 13.1%
92 | CCCN(CCC)C(=O)C1CCN(c2cc(C)nc3c(-c4ccc(OC)c(OC)c4)c(C)nn23)CC1 | 7.2%
93 | CCN(CC)S(=O)(=O)c1ccc(NC(=O)Cn2cnc3ccccc3c2=O)cc1 | -6.7%
94 | Cc1nc(NC2=NCN(Cc3cccnc3)CN2)nc2ccccc12 | 6.2%
95 | COc1ccccc1C(=O)Nc1nnc(-c2ccc(F)cc2)o1 | -1.2%
96 | COc1ccc(CN(C(=O)CSc2nnc(-c3ccccc3F)o2)c2ccc(F)cc2)cc1 | 16.8%
97 | CCC(C)C(NC(=O)c1ccccc1NC(=O)c1ccco1)C(=O)O (stereo not drawn) | 1.4%
98 | COc1ccccc1-c1nnn(CC#N)n1 | 6.1%
